Measurements as given in PubChem BioAssay AID624354 (Sanford-Burnham Center for Chemical Genomics, 2012).
Screen size: about 360,000 compounds; about 3,800 (1.1%) were called active.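 The calls were made as follows: active = compounds causing at least 50% loss of cell viability in the single-dose screen, relative to plate controls; inactive = the rest.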 For the sample, actives were picked, then their nearest neighbours and some compounds at random.

Test: TRAIL-exposed caspase-8 expressing cell killing – NB7+C8 cells, ATPlite luminescence, TRAIL sensitizer project, primary screen (AID 624354)
Details: at 10 µM, stronger effect = higher value
For CN(C)CCCN(C(=O)c1ccc(S(=O)(=O)N2CCCc3ccccc32)cc1)c1nc2ccc(F)cc2s1, the inhibition (viability loss, TRAIL sensitization) was 49.7% (active). For CC(C)CNC(=O)COC(=O)c1ccccc1OCC(=O)Nc1ccc(Br)cc1, the inhibition (viability loss, TRAIL sensitization) was 5.47% (inactive). With CCOc1ccc(C(C)=O)cc1COC(=O)c1cnc(Cl)c(Cl)c1 the inhibition (viability loss, TRAIL sensitization) was 64.1% (active). For O=C(CCc1ccccc1)NCCc1cccs1, the inhibition (viability loss, TRAIL sensitization) was -4.77% (inactive). For O=C1COc2c1ccc(O)c2O, the inhibition (viability loss, TRAIL sensitization) was -11.8% (inactive). For CC(=O)N1Cc2cc(C(=O)NCc3cccc(F)c3)nc(-c3cccc(C4=CCCCC4)c3)c2[C@H]1CCO, the inhibition (viability loss, TRAIL sensitization) was 4.95% (inactive). With CCCOc1ccc(Cc2c(Cl)nc(SC)nc2NC)cc1 the inhibition (viability loss, TRAIL sensitization) was 31.2% (inactive). For Cc1ccc(C)c(NC(=O)CSc2nc3c(oc4ccccc43)c(=O)n2-c2ccccc2)c1, the inhibition (viability loss, TRAIL sensitization) was -5.26% (inactive). With COc1ccc(-n2nnnc2SCC(=O)NCc2cccs2)cc1 the inhibition (viability loss, TRAIL sensitization) was 1.36% (inactive). In the case of Fc1ccc(/C=N/Nc2nc(-c3cccnc3)nc3ccccc23)cc1, the inhibition (viability loss, TRAIL sensitization) is reported as 50.2% (active). With CCCC(O)(CCC)C(=O)NN(C(=O)CCl)c1cccc(C)c1 the inhibition (viability loss, TRAIL sensitization) was 5.97% (inactive). With Cc1ccc(S(=O)(=O)/N=C(\CN2CCOCC2)N2CCOCC2)cc1 the inhibition (viability loss, TRAIL sensitization) was -0.117% (inactive). With Cc1ccc(C(=O)COC(=O)c2cccc(N3C(=O)c4c(C)nc5ccccc5c4C3=O)c2)cc1C the inhibition (viability loss, TRAIL sensitization) was 60.1% (active). In the case of COc1cccc(NC(=O)CN(C)C(C)C(=O)Nc2ccc(C#N)cc2)c1 (stereo not drawn), the inhibition (viability loss, TRAIL sensitization) is reported as -8.39% (inactive). For Cn1c(NC(=O)c2ccccc2)nc2ccccc21, the inhibition (viability loss, TRAIL sensitization) was 49.5% (active). For COc1ccc(/C=C/CN2CCN(Cc3ccc(C)cc3)C(CCO)C2)cc1 (stereo not drawn), the inhibition (viability loss, TRAIL sensitization) was -0.778% (inactive). With O=C(CCl)N(Cc1cccc([N+](=O)[O-])c1)c1cccc(Cl)c1 the inhibition (viability loss, TRAIL sensitization) was 92.3% (active). In the case of O=C(/C=C/c1ccc(Cl)cc1)NCCCn1ccnc1, the inhibition (viability loss, TRAIL sensitization) is reported as -4.39% (inactive). For COCCN(C(=O)CCC(=O)Nc1ccccn1)C(C(=O)NCCC(C)C)c1ccc(OC)cc1 (stereo not drawn), the inhibition (viability loss, TRAIL sensitization) was -1.74% (inactive). With Cc1ccc(-n2cc3ccc([N+](=O)[O-])cc3n2)cc1 the inhibition (viability loss, TRAIL sensitization) was 25.5% (inactive). With CC1CCc2c(sc3c2C2=NS(=O)(=O)CCN2C=N3)C1 (stereo not drawn) the inhibition (viability loss, TRAIL sensitization) was -12.9% (inactive). In the case of CC(C)CC(=O)N1CCN(Cc2ccccc2Br)CC1, the inhibition (viability loss, TRAIL sensitization) is reported as -13.2% (inactive). For CC1CCN(C(=O)c2cccc(S(=O)(=O)N3CCCc4ccccc43)c2)CC1, the inhibition (viability loss, TRAIL sensitization) was 9.56% (inactive). In the case of OCCCNC(c1ccccc1)c1ccc(O)cc1 (stereo not drawn), the inhibition (viability loss, TRAIL sensitization) is reported as 20.3% (inactive). In the case of O=C(O)c1ccc(N/N=C/c2cn(-c3ccccc3)nc2-c2cccs2)cc1, the inhibition (viability loss, TRAIL sensitization) is reported as 76.2% (active). In the case of Cc1ccc(-c2cc(C(=O)NCc3cn(C)nc3C)c3cc(Br)ccc3n2)cc1, the inhibition (viability loss, TRAIL sensitization) is reported as 12.3% (inactive). For N/C(=N\OC(=O)c1ccc([N+](=O)[O-])cc1)c1ccccn1, the inhibition (viability loss, TRAIL sensitization) was 24.5% (inactive). With COc1cc(OC)cc(-c2cc3ccc(F)cc3cn2)c1 the inhibition (viability loss, TRAIL sensitization) was 60% (active).
